High-throughput results deposited in PubChem BioAssay by National Center for Advancing Translational Sciences (NCATS).
In the library only some 13% were active in any assay of this set; here they are far more common.
A350 autofl: compound fluoresces in the Alexa 350 spectral region; Compound autofluorescence, 340/450 nm, Alexa 350 dye-equivalents; hits give high values; AID 590; max dye-equivalent concentration, M; hit rate 11% among 59,000; in the data active = max dye-equivalent concentration above about 10 nM; inconclusive = mostly about 1.1 nM to 9.6 nM
4-MU autofl: compounds fluorescent in 4-MU spectral region; max dye-equivalent concentration, M; compound autofluorescence, 340/450 nm, 4-MU equivalents; hits give high values; hit rate 11% among 59,000; in the data active = max dye-equivalent concentration above about 10 nM; inconclusive = mostly about 1.1 nM to 9.6 nM
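Compounds in 100 mM Tris, pH 8.0, sat 15 min at room temperature before fluorescence was read at 340 nm excitation/450 nm emission; a per-plate six-point 4-MU standard curve converted signals to dye-equivalent concentration at each compound concentration.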
HADH2 inhib: blocks human hydroxyacyl-CoA dehydrogenase type II. Potency, µM (top dose mostly 57.1 µM), for inactives: at the top dose activity change, negative = inhibition, actives largely listed as inhibitors. Q99714. recombinant HADH2, NADH fluorescence, beta-hydroxybutyryl-CoA. AID 886. hit rate 3.4% among 73,000; note: potency is the fitted concentration of half-maximal effect; % is set by controls: 0 for no effect and ±100 for the full control effect; nearly all actives have a fitted effect of over 60% in size
Target sequence (Q99714 whole entry, looked up, one chain of several): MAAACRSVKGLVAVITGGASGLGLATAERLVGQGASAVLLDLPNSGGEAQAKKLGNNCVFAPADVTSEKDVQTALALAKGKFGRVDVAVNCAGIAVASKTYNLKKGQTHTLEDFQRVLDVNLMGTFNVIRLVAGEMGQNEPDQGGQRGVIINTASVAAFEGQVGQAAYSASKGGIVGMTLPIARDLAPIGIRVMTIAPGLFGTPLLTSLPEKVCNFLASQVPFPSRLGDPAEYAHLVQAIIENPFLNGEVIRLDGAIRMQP
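20 nM HADH2 + cpd, 15 min RT; add 1 mM NAD+/90 uM beta-hydroxybutyryl-CoA; kinetic fluorescence 360/450 nm, 4 min. Tris-HCl pH 9.0, 0.01% Tween-20.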
HSD17B inh: inhibitors of human HSD17B10 dehydrogenase | Potency, µM (series often up to 57.1 µM), without a hit: top-dose activity change, negative = inhibition, usual class: inhibitors | hit rate 7.6% among 75,000 | recombinant HSD17B10, NADH fluorescence kinetic | Q99714;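 note: the protocol describes HADH2 (HSD17B10) and not the HSD17B4 of the title; potency is the fitted concentration of half-maximal effect; % is set by controls: 0 for no effect and ±100 for the full control effect; nearly all actives have a fitted effect of over 70% in size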
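Enzyme plus compound, 15 min room temperature; substrate mix added (NAD+ 1 mM, beta-hydroxybutyryl-CoA 90 uM final); plates read kinetically for NADH fluorescence. HADH2 was His-tagged, E. coli-derived, 20 nM.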
AID923: qHTS Assay for Allosteric/Competitive Inhibitors of Caspase-1: Spectroscopic Profiling in AFC Spectral Region. Potency, µM (titrated, usually from 57.5 µM), for inactives: top-dose fluorescence increase, actives largely listed as activators. hit rate 1.1% among 75,000. compound fluorescence, AFC spectral region (405/520 nm); note: potency is the fitted concentration of half-maximal effect; 0% is about no effect
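Baseline compound fluorescence (AFC region, 405 nm ex/520 nm em) taken from the intercept of kinetic reads with 50 nM caspase-1 and 5 uM Ac-WEHD-AFC; normalized to an on-plate AFC standard curve; compounds titrated up to 57 uM.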
GBA activity: alters purified human glucocerebrosidase activity; P04062; purified enzyme, resorufin glucoside fluorescence (screen aimed at inhibitors), 20 min; Potency, µM; hit rate 1.1% among 48,000; in the data active = potency below about 15 µM; inconclusive = mostly about 16 µM to 33 µM;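 note: potency is the fitted concentration of half-maximal effect; the screen sought inhibitors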
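Compounds titrated against 0.2 nM normal enzyme, 30 uM resorufin beta-D-glucopyranoside substrate, citrate/phosphate buffer with taurocholate and tween-20, pH 5.9. Reaction ran 20 min at room temperature; fluorescence (Ex 548/Em 600) gave AC50.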
An asterisk follows results filed as active; i = inactive; ? = inconclusive; nt = no result given; ! = not active in a repeat; [ ] = remark or other dose. Unless noted, calls come from the whole dose curve; as a rule, active = well fitted curve in the direction sought with a large enough effect; inconclusive = small, poorly fitted or top-dose-only effect, or another doubt; inactive = no such curve, though single readings can be large; an effect the other way counts as inactive or inconclusive.

SMILES	A350 autofl	4-MU autofl	HADH2 inhib	HSD17B inh	AID923	GBA activity
COc1ccc(-c2ccc(-c3noc(-c4ccccc4)n3)c(OC)n2)cc1	1.2e-07M*	9.1e-08M*	?	10µM*	4%	5*
Nc1nc2sc3c(c2cc1C(=O)N1CCOCC1)CCCC3	nt	nt	-7%[11.4 µM]	25µM*	1%	nt
Cc1nc2ccccc2c2nc3ccccc3n12	nt	nt	?	32µM*	2%	nt
Cc1cc(C)n2nc(C(=O)OCC(=O)Nc3ccc4c(c3)OCO4)nc2n1	i	i	4%	10%	-1%	>77
O=C(c1ccco1)N1CCN(C(c2ccccc2Cl)c2nnnn2Cc2cccs2)CC1 (configuration not stated)	i	i	-5%	-30%	-2%	>77
CC(=O)OC(C)(C)C1Cc2cc3ccc(=O)oc3cc2O1 (configuration not stated)	nt	nt	nt	25µM*	0%	nt
Fc1ccccc1-c1nc(N2CCCCC2)c2ccccc2n1	3.4e-08M*	5.7e-08M*	nt	nt	nt	nt
CCCn1c(NC(=O)c2ccccc2)nc2ccccc21	i	i	5%	3%	-2%	>77
COc1ccccc1C(=O)NCC(=O)n1nc(C)cc1C	i	i	nt	nt	nt	nt
CC(=O)Nc1ccc(S(=O)(=O)Nc2nc(C)cc(-n3nc(C)cc3C)n2)cc1	nt	nt	-6%[11.4 µM]	2%	4%	nt
CCOc1nc(-c2ccc(C)cc2)ccc1-c1noc(COC)n1	1.4e-08M*	1e-08M*	?	32µM*	1%	>77
c1cncc(CNc2nc(-c3ccoc3)nc3ccccc23)c1	i	i	16µM*	-13%	2%	nt
CCOC(=O)c1ccc(NCc2nc3ccccc3[nH]2)cc1	nt	nt	6%	-2%	-1%	nt
O=c1sc(Nc2ccccc2)nc2ccsc12	?	?	-8%	?	1%	>77
O=C(O)CCc1nc2ccccc2[nH]1	i	i	0%[11.4 µM]	7%[11.4 µM]	-3%[11.5 µM]	nt
CCN(CC)c1ccc(C(=S)N2CCN(c3ccccc3)CC2)cc1	i	i	13µM*	-14%	0%	>77
O=C(CCN1CCN(CC(=O)Nc2ccccc2F)CC1)Nc1ccccc1F	i	i	3%	-4%	0%	>77
N#CCc1c(C#N)c(N)nc(N2CCN(S(=O)(=O)c3ccccc3)CC2)c1C#N	1e-08M*	1.5e-08M*	32µM*	25µM*	3%	>77
CCc1c(C)c2c(C)nn(-c3ccccc3)c2[nH]c1=O	nt	nt	-8%[11.4 µM]	?	-2%	nt
CCOC(=O)CSC1=C(C#N)C(c2ccccc2C)C2=C(CCCC2=O)N1 (configuration not stated)	7.4e-08M*	7.4e-08M*	-29%	58%	0%	>77
CCC(=O)Nc1ccccc1Oc1ccccc1	?	i	5%	5%	-2%	>77
Cc1ccc(S(=O)(=O)NCCc2ccncc2)cc1	nt	nt	-12%	-4%	-1%	nt
O=C(O)Cn1c(=O)oc2cc(S(=O)(=O)NC3CCCCC3)ccc21	nt	nt	-3%	6%	0%	nt
COc1cc(C(=O)N2CCC(NC(=O)C(Cc3ccccc3)NC(C)=O)CC2)cc(OC)c1OC (configuration not stated)	i	i	-1%	9%	-3%	>77
Cc1ccc(NC(=O)c2cc(S(=O)(=O)N3CCC4(CC3)OCCO4)ccc2F)cc1	i	i	10%	5%	-2%	>77
SMILES	A350 autofl	4-MU autofl	HADH2 inhib	HSD17B inh	AID923	GBA activity
O=C(O)C1CC=CCC1C(=O)Nc1cccc(F)c1 (configuration not stated)	nt	nt	-8%	8%	2%	nt
CCCc1noc(-c2ccc(-c3ccccc3)cc2)n1	i	i	18%	32µM*	-2%	>77
Cc1ccc(NCc2nnc(SCC(N)=O)n2CCc2ccccc2)cc1	i	i	4%	-7%	-1%	>77
CCc1ccc2c(-c3cccc(Cl)c3)nc(=O)n(CC)c2n1	nt	nt	4%	32µM*	-1%	nt
Cc1cccc(NS(=O)(=O)c2ccc(Oc3ccccc3)cc2)n1	i	i	-11%	32µM*	0%	>77
CC1Cc2ccccc2N1C(=O)C12CCC(C)(C(=O)C1)C2(C)C (configuration not stated)	nt	nt	16%	32µM*	0%	nt
COc1ccc(-n2c(Cc3cccn3C)nnc2SCC(=O)Nc2cccc(F)c2)cc1	nt	nt	-16%	-2%	-1%	nt
O=C(CCNS(=O)(=O)c1cccc2nsnc12)NC1CCCc2ccccc21 (configuration not stated)	i	i	-4%	-14%	0%	>77
CCc1nnc(NC(=O)CSc2nccn2-c2ccccc2)s1	i	i	2%	3%	-3%	>77
CCCn1c(NC(=O)c2ccc(C)cc2)nc2ccccc21	6.2e-08M*	5.1e-08M*	16µM*	86%	0%	>77
O=C(Nc1nc(-c2ccc3c(c2)OCCO3)cs1)c1ccc(S(=O)(=O)N2CCCCC2)cc1	4.3e-08M*	3.6e-08M*	-9%	?	8%	>77
Cn1cc(/C=N/n2cnc3scc(-c4ccc(Cl)cc4)c3c2=O)c2ccccc21	3.2e-08M*	3.3e-08M*	-25%	?	6%	>77
COC(=O)[C@@H]1C[C@@]2(O)[C@H](O)[C@H](O)[C@H](O)C[C@H]2N1Cc1cc(F)ccc1F	nt	nt	nt	-5%	2%	nt
CCCCCCSc1nsc(NC(C)=O)n1	i	i	1%	-2%	1%	>77
Nc1ccc(-c2nc3c(Cl)cc(N)cc3[nH]2)cc1	4.3e-07M*	5.4e-07M*	32µM*	25µM*	4%	nt
COc1ccccc1-n1c(SCC(=O)N2CCCC2)nc2cccnc21	i	i	5%	-1%	-1%	>77
CN(C)c1ccc(-c2nc(NCc3cccnc3)c3ccccc3n2)cc1	i	i	?	32µM*	0%	nt
CC(=O)c1c(C)[nH]c(C(=O)N2c3ccccc3CC2C)c1C (configuration not stated)	nt	nt	-9%	-6%	-3%	nt
CN(C)C(=O)CCc1nc(-c2ccc(C(C)(C)C)cc2)no1	i	i	-9%	-4%	-1%	>77
